CF NFkB block: inhibitors of PAF-induced NF-kB signaling, primary screen, cell-based, GFP fluorescence, uHTS. KKLEB NF-kB-GFP reporter, GFP fluorescence overnight. inhibition, % at 5 µM. 360,000 compounds, 0.86% hits. AID 588850, 2011;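 active = at least 50% inhibition at 5 µM, scaled per plate between neutral and stimulator controls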;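 also: PAF is a Pseudomonas aeruginosa culture filtrate used as stimulus; plate controls were PAF-stimulated DMSO wells for no effect and unstimulated DMSO wells for full effect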
MITF TRPM1 inh: inhibitors of MITF-dependent TRPM1 promoter reporter, primary screen, cell-based, SK-MEL-5, single point, luciferase. SK-MEL-5 TRPM1 promoter luciferase, 24 h. inhibition, % at 12.5 µM. 330,000 compounds, 0.83% hits. AID 488899, 2010;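 active = mean inhibition across replicates of 60% or more, whatever share of single replicates reaches that level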
Peg3 prom inh: Peg3 promoter-driven luciferase inhibitors, primary screen, cell-based, HeLa, luciferase luminescence. HeLa PEG-Prom luciferase reporter, overnight. inhibition, % at 20 µM. 360,000 compounds, 1.7% hits. AID 588405, 2011;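 active = inhibition of at least 50% at 20 µM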
HIF-2a inh: HIF-2a reporter inhibitors, primary screen, luminescence, 786-0 RCC cells; 786-0 RCC cells HIF-2a reporter, luciferase luminescence, overnight; inhibition, % at 18.8 µM; 360,000 compounds, 0.72% hits; AID 624352, 2012;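 active = inhibition of the luminescence signal of 40% or more relative to plate controls, in a single-dose primary screen at 18.75 µM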
CHOP inh: inhibitors of CHOP promoter induction, primary screen, cell-based, unfolded protein response, luciferase reporter; 220,000 compounds, 3.8% hits; inhibition, % at 10 µM; AID 2732, 2010; CHO-K1 CHOP-promoter luciferase, tunicamycin-induced, 15-18 h;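 active = compounds that reduced the stress-induced luciferase reporter signal by more than about 70% of percent inhibition, limit read from the data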;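 also: 0% = tunicamycin plus vehicle and 100% = wells without tunicamycin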
KKLEB cytotox: cytotoxicity in KKLEB CF airway cells, primary screen, cytotoxicity control for CF NF-kB inhibitor project, cell-based, uHTS, fluorescence assay plates. activity change (cytotoxicity), % at 5 µM. KKLEB CF airway cells viability, ATPlite luminescence, overnight; hits give low values; cells stimulated with P. aeruginosa culture filtrate. AID 602141, 2011. 360,000 compounds, 0.36% hits;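 active = corrected activity change at or below -50% at 5 µM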
CHOP inh conf: retest of CHOP induction inhibitors, confirmation, cell-based; shares compounds with CHOP inh; CHO-CHOP promoter luciferase reporter, tunicamycin-induced, luminescence; inhibition, % at 10 µM; 2,100 compounds, 45% hits;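 active = mean of three repeat readings of reporter signal inhibition above a set limit, cut at about 70% in these data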;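 also: 0% = tunicamycin plus vehicle and 100% = wells lacking tunicamycin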
Starred values were filed as active, the others as inactive; / = no result given. A selection: hits, their analogues and other compounds. The true share with any hit is near 4.3%.

SMILES	CF NFkB block	MITF TRPM1 inh	Peg3 prom inh	HIF-2a inh	CHOP inh	KKLEB cytotox	CHOP inh conf
N#CCCN1CCN(Cc2cc(-c3ccccc3)ccc2O)CC1	2	8	7	15	12	-6	/
Cc1cc2cc(CN(Cc3ccco3)C(=O)C3CCCCC3)c(=O)[nH]c2cc1C	2	20	13	12	105*	2	37
COc1ccc([C@H]2C[C@H](O)[C@@H](n3cc(-c4ccc(F)cc4)nn3)CN2C(=O)C2CCCCC2)cc1	-9	/	-5	4	/	10	/
O=C1C=CC(=O)N1N(c1ccccc1)c1ccccc1	13	3	34	29	107*	11	118*
FC(F)(F)c1nc(-c2ccncc2)ncc1-c1nnnn1-c1ccccc1	8	7	17	16	29	-17	/
Cc1c([C@H]2[C@@H](CC#N)C2(C)C)c2ccccc2n1C	8	12	14	19	67	6	/
CC1=NN(c2nc(-c3ccc(C)cc3)cs2)C(=O)C1N=Nc1ccccc1O (stereo not given)	-14	69*	18	-32	107*	14	77*
Nc1ccc(C(=O)OC2CCOC2=O)cc1[N+](=O)[O-] (stereo not given)	6	-2	0	19	-27	0	/
Cc1cccc(/C=N/n2c(COc3ccccc3)n[nH]c2=S)c1	-31	-5	14	-1	/	8	/
O=C(CCl)Nc1cn(-c2ccccc2)nc1-c1ccc(F)cc1	35	46	49	4	105*	-45	100*
Cc1ccc(S(=O)(=O)N2CCC(=O)N(CCO)CC2)cc1	10	2	5	8	6	-4	/
CC1CC(C)CN(C(=O)CNS(=O)(=O)c2ccc(Br)s2)C1 (stereo not given)	-16	5	15	17	32	15	/
CC1=C(C(=O)Nc2ccccc2C(F)(F)F)C(c2ccc(C)s2)NC(=S)N1 (stereo not given)	-14	-2	-2	5	17	-4	/
COc1ccc(N2CCN(C(=O)COC(=O)CNC(=O)c3cccc(OC(F)F)c3)CC2)cc1	-6	-4	7	-5	/	10	/
O=C(CC1Nc2ccccc2NC1=O)Nc1ccc2c(c1)OCO2 (stereo not given)	-10	4	-54	-198	12	5	/
Cc1ccc(C)c(NC(=S)NC(NC(=O)Cc2ccccc2)C(Cl)(Cl)Cl)c1 (stereo not given)	18	5	84*	7	103*	10	25
CCCC(NCC(O)COc1ccc(-c2ccccc2)cc1)c1ccccc1 (stereo not given)	11	40	79*	-15	103*	-16	125*
C=C(C)Cn1c(N2CCC(Cc3ccccc3)CC2)nc2c1c(=O)[nH]c(=O)n2C	14	-3	5	26	99*	-6	125*
CC1=CC(=O)C=C(C)C1=NOS(=O)(=O)c1ccccc1	21	29	82*	63*	/	-7	74*
CCOC(=O)N=Nc1c2ccccc2c2nc3no[nH]c3nc12	95*	103*	108*	-38	105*	-65*	112*
CCCn1c2c(c(=N)c3c1CCC3)CCCC2	6	8	14	19	-21	3	/
Cc1ccc(C(=O)CCC(=O)Nc2cccc(C(F)(F)F)c2)cc1	-8	9	5	8	102*	1	41
Nc1c(S(=O)(=O)c2cccc(Cl)c2)c2nc3ccccc3nc2n1/N=C/c1ccc(O)c(O)c1	/	/	/	/	107*	/	103*
C=CCOc1c(Br)cc(/C=N/n2c(CC)n[nH]c2=S)cc1Br	22	16	19	17	107*	-20	-7
CC[n+]1c(/C=C2\Sc3ccccc3N2C)ccc2cccc(C)c21	-248	104*	114*	79*	104*	-18	110*
SMILES	CF NFkB block	MITF TRPM1 inh	Peg3 prom inh	HIF-2a inh	CHOP inh	KKLEB cytotox	CHOP inh conf
O=C(NCc1ccc(F)cc1)c1cc(C2CCCCN2C(=O)CCc2ccccc2)on1 (stereo not given)	-2	/	17	10	/	6	/
Cc1cc(C)n2nc(-c3sccc3-n3cccc3)cc2n1	-1	4	-13	-14	-28	-5	/
O=C(Nc1ccc([N+](=O)[O-])cc1)Nc1nc(-c2ccc(Cl)s2)cs1	48	72*	69*	13	107*	-47	83*
CC1=C(C(=O)N(C(C)C)C(C)C)CC(CC(=O)NC(c2ccccc2)c2ccccc2)C(=O)N1CCCN1CCCC1=O (stereo not given)	-11	/	4	15	/	-9	/
CCCCCN1CC(=O)N2Cc3[nH]c4ccccc4c3C[C@H]2C1=O	15	-7	-1	-2	/	-5	/
Cn1c(-c2ccccc2)c(C(=O)CCl)c2ccccc21	98*	92*	55*	28	108*	-86*	46
O=C1C(N2CCOCC2)=C(n2nnc3ccccc32)C(=O)c2ccccc21	86*	98*	98*	27	/	-22	95*
CCc1ccc(S(=O)(=O)NC(=S)NC2CCCCC2)cc1	-14	7	6	-5	17	13	/
Fc1ccc(-n2nnnc2-c2cnc(-c3cccs3)nc2C(F)(F)F)cc1	-7	27	100*	5	105*	-15	121*
O=C(Nc1ccn(Cc2c(F)c(F)cc(F)c2F)n1)c1ccc(COc2ccccc2Cl)cc1	-28	9	9	-66	46	-2	/
COc1ccc(/C=N/NC(=O)COc2ccccc2-c2ccccc2)cc1	30	31	20	22	106*	-25	11
Cc1ccc(S(=O)(=O)NNC(=O)C2Cc3c(ccc4ccccc34)O2)cc1 (stereo not given)	5	4	8	14	28	-2	/
CCCCc1c(C)nn(-c2nnc3c4ccccc4n(C)c3n2)c1C	-10	-43	-123	-281	107*	8	38
COC(=O)c1ccc(NC(=O)CN2C(=O)CC(C)S(=O)(=O)c3ccccc32)cc1 (stereo not given)	-46	3	9	-8	/	17	/
O=C(/C=C/c1ccccc1)NC(=S)NNC(=O)Cc1cccs1	9	6	-10	-20	104*	-4	41
CCCCNC(=O)c1ccc(Cn2c(=S)[nH]c3c([nH]c4ccc(OC)cc43)c2=O)cc1	60*	-2	80*	-13	105*	-63*	16
CC1C/C(=N/Nc2nc3ccccc3[nH]2)CC(C)(C)C1 (stereo not given)	5	15	-15	-66	-32	-4	/

Source: PubChem (several laboratories)
